# From PubChem BioAssay
# Active and inactive are the calls of the source. Unless noted, no rule for the calls is given here.
# How the values were obtained:
# [1] = compounds binding Alexa647 anti-His antibody – biochemical, small-molecule microarray, 635 nm fluorescence, artefact control for SMM control protein annotation, primary screen (AID 1128); conditions: higher = more signal;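 also: score merges feature fluorescence with signal-to-noise for each printed compound spot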
# [2] = system: Human papillomavirus type 1a E7 protein (residues 1-88); assay: HPV1a E7 small-molecule binders, primary screen, biochemical, small-molecule microarray, residues 1-88, 635 nm (AID 1129); conditions: small-molecule microarray binding, fluorescence 635 nm; higher = more signal
# [3] = biological target: Focal adhesion kinase 1 (Homo sapiens) (UniProt Q05397); assay: PTK2 protein binding on printed compound slides – biochemical, small-molecule microarray, 635/667 nm fluorescence, BSA, DTT, primary screen (AID 1130); conditions: 635 nm fluorescence, higher = more signal;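 also: composite of spot emission at 667 nm and signal to noise over triplicate slides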
# Sequence of Focal adhesion kinase 1 (Homo sapiens) (Q05397 whole entry, looked up): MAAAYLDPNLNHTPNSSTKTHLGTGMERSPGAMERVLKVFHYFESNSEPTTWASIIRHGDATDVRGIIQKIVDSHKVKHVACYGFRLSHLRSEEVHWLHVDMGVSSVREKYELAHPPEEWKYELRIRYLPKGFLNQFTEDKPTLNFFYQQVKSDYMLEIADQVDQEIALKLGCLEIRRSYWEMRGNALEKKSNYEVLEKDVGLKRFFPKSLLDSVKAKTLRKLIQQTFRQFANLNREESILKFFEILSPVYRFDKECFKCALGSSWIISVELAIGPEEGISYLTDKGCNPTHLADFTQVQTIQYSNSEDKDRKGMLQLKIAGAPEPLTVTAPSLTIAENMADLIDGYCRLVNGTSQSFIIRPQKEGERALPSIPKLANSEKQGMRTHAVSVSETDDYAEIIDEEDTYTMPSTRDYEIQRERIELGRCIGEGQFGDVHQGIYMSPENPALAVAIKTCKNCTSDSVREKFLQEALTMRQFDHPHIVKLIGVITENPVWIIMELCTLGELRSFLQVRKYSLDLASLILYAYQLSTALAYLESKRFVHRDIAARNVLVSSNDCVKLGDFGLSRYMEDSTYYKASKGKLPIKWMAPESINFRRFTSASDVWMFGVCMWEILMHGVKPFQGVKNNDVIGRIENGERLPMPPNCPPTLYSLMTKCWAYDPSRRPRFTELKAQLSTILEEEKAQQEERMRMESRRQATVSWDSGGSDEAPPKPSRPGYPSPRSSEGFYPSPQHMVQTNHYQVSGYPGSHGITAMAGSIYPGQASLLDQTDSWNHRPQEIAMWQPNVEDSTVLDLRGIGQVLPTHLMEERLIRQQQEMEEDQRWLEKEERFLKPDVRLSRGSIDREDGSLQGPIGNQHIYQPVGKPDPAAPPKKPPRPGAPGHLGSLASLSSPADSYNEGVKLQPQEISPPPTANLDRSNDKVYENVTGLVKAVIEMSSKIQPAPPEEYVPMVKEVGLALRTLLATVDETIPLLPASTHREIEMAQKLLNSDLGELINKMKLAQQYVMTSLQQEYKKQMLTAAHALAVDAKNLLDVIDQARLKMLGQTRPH
# [4] = system: Fibrinogen (Alexa647-labelled); assay: Alexa647-fibrinogen binding to printed small molecules – biochemical, small-molecule microarray, 635/667 nm fluorescence, artefact control for SMM control-protein annotation, profiling panel (AID 1131); conditions: fibrinogen-A647 binding fluorescence, higher = more signal;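 also: z-score merges 667 nm fluorescence with per-spot signal-to-noise over triplicate slides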
# [5] = biological target: Follistatin (Homo sapiens) (UniProt P19883); assay: FST protein binding to printed compounds – biochemical, small-molecule microarray, 635/667 nm fluorescence, primary screen (AID 1132); conditions: 635 nm fluorescence, higher = more signal
# Sequence of Follistatin (Homo sapiens) (P19883 whole entry, looked up): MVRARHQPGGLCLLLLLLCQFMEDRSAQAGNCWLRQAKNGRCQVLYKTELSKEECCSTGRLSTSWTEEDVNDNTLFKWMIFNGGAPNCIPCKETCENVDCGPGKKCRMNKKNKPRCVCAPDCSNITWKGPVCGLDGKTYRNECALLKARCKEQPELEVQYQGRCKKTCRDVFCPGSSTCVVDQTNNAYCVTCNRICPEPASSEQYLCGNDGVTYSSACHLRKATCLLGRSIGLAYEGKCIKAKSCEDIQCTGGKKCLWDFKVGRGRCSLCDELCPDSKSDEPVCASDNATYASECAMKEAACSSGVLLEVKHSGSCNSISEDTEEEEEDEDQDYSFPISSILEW
# [6] = biological target: Fibroblast growth factor 2 (Homo sapiens) (UniProt P09038); assay: basic fibroblast growth factor binding to printed compounds – biochemical, small-molecule microarray, 635/667 nm fluorescence, primary screen (AID 1133); conditions: FGF2, fluorescence 635/667, higher = more signal
# Sequence of Fibroblast growth factor 2 (Homo sapiens) (P09038 whole entry, looked up): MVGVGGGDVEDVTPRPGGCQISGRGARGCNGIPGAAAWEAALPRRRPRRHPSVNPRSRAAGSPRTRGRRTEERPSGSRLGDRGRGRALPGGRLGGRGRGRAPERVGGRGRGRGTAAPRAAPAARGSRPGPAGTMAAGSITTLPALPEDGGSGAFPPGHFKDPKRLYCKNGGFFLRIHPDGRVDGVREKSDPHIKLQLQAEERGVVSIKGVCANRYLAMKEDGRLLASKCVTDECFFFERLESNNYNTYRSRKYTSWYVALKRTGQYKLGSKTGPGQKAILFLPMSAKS
# [7] = JC-1 mitochondrial potential readout, lung cancer cells – cell-based, A549, JC-1 fluorescence, basal, 24 h, 100 nL, profiling panel (AID 1138); conditions: higher = more signal;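 also: A549 lung adenocarcinoma cells under basal conditions with no added stimulus; test concentration not given here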
# Lefty1 = Lefty1 protein binding to printed compounds – biochemical, small-molecule microarray, 635/667 nm fluorescence, primary screen (AID 1139); conditions: fluorescence 635/667, higher = more signal
# [8] = system: wheat germ agglutinin (Triticum aestivum), Alexa647-labelled; assay: Alexa647-WGA lectin binding to printed small molecules – biochemical, small-molecule microarray, 635/667 nm fluorescence, artefact control for SMM control-protein annotation, profiling panel (AID 1140); conditions: WGA-A647 binding, 635 nm fluorescence, higher = more signal;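 also: score merges 667 nm feature emission with signal to noise over triplicate slides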
# [9] = biological target: Luciferin 4-monooxygenase (Photinus pyralis) (UniProt P08659); assay: inhibition of purified Photinus pyralis luciferase – biochemical, luminescence, purified enzyme, 2006 set, primary screen (AID 1141); conditions: purified firefly luciferase, SteadyGlo luminescence, 30 min; higher = more signal, called active from +8 up or from −8 down;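 also: cell-free assay with purified firefly luciferase at 100 ng per well in PBS; test concentration not given here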
# Sequence of Luciferin 4-monooxygenase (Photinus pyralis) (P08659 whole entry, looked up): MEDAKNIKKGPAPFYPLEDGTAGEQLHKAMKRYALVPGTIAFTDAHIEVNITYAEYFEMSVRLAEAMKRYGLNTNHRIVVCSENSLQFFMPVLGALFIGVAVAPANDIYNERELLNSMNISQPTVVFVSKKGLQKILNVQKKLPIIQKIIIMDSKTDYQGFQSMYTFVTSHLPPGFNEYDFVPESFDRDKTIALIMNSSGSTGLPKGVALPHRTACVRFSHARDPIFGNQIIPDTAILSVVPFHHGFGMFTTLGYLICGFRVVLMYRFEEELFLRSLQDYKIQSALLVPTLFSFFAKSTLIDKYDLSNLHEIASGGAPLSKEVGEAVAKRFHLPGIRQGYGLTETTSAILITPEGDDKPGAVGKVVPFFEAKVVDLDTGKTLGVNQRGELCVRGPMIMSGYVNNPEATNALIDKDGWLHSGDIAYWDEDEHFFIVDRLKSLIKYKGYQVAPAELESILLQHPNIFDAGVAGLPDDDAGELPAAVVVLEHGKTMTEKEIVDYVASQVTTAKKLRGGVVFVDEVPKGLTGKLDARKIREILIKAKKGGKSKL
# [10] = system: Wnt5a (protein binding on small-molecule microarray); assay: small molecules binding Wnt5a protein – biophysical, small-molecule microarray, 635/667 nm fluorescence, primary screen (AID 1142); conditions: 635 nm fluorescence, higher = more signal;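 also: fluorescence read at 667 nm with signal to noise per printed feature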
# [11] = ATP-based viability of Huh7 replicon cells – cell-based, CellTiter-Glo luminescence, basal, 48 h, cytotoxicity control for HCV replication inhibitor project, primary screen (AID 1143); conditions: higher = more signal, called active from +8 up or from −8 down;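 also: Huh7 hepatoma cells carrying a hepatitis C replication reporter with no stimulus; test concentration not given here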
# [12] = Pseudomonas biofilm growth suppression – PAO1 strain, BacTiter-Glo luminescence, LB-PBS, primary screen (AID 1144); conditions: P. aeruginosa PAO1 biofilm, 12 h, higher = more signal
# [13] = basal CRE-LacZ reporter activity in PC12 – cell-based, unstimulated, primary screen (AID 1145); conditions: no forskolin, luminescence, 4.5 h, higher = more signal, called active from +8 up or from −8 down
# [14] = forskolin-driven CRE-LacZ activity in PC12 – cell-based, CRE-LacZ reporter, forskolin-stimulated, primary screen (AID 1146); conditions: luminescence, 4.5 h, higher = more signal, called active from +8 up or from −8 down;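 also: PC12 cells with 6xCRE LacZ reporter stimulated by forskolin 10 µM; beta-galactosidase reporter signal reflecting CREB driven transcription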
# [15] = biological target: Streptavidin (Streptomyces avidinii) (UniProt P22629); assay: compounds binding control protein streptavidin – biophysical, small-molecule microarray, 635/667 nm fluorescence, artefact control for SMM compound annotation, primary screen (AID 1147); conditions: higher = more signal;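 also: signal reflects streptavidin binding to arrayed compounds as a control protein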
# Sequence of Streptavidin (Streptomyces avidinii) (P22629 whole entry, looked up): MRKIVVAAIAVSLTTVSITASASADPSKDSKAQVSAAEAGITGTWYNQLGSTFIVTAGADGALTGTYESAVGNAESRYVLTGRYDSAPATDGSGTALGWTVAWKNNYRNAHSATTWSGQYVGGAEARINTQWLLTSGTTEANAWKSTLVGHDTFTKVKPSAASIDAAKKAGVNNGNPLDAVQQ
# [16] = probe aInhba binding on compound microarray – biochemical, small-molecule microarray, 635/667 nm fluorescence, primary screen (AID 1148); conditions: higher = more signal;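 also: score merges 667nm spot fluorescence with signal-to-noise for antibody binding to printed compounds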
# Torsin-1A (Homo sapiens) [17] = biological target: Torsin-1A (Homo sapiens) (UniProt O14656); assay: TOR1A wild-type binding on microarray – cell lysate, small-molecule microarray, lysate, 635/667 nm, primary screen (AID 1149); conditions: COS7 hTOR1A-WT lysate, 635 nm fluorescence, higher = more signal
# Sequence of Torsin-1A (Homo sapiens) (O14656 whole entry, looked up): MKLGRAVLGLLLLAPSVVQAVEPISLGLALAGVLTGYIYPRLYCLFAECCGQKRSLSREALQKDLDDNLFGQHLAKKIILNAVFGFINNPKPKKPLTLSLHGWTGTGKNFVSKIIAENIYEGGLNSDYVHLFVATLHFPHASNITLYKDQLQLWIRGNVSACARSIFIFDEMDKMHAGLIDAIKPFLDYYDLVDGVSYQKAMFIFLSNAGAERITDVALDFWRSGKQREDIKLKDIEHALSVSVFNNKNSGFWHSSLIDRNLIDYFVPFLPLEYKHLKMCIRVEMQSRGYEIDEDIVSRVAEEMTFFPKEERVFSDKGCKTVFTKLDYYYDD
# Torsin-1A (Homo sapiens) [18] = biological target: Torsin-1A (Homo sapiens) (UniProt O14656); assay: torsin A mutant lysate binding on microarrays – cell lysate, small-molecule microarray, COS7 lysate, 635/667 nm fluorescence, primary screen (AID 1150); conditions: COS7 hTOR1A mutant lysate, 635 nm fluorescence, higher = more signal;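 also: score pools 667 nm emission and signal to noise measuring lysate protein binding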
# [19] = system: Sonic hedgehog protein (Shh); assay: Sonic hedgehog microarray binding compounds – biochemical, small-molecule microarray, 635/667 nm fluorescence, primary screen (AID 1151); conditions: 635 nm fluorescence, higher = more signal;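 also: Shh protein binding to compounds spotted on small-molecule microarray slides; score combines spot fluorescence intensity with signal-to-noise across triplicate slides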
SMILES,composite z-score [1],composite z-score [2],composite z-score [3],composite z-score [4],composite z-score [5],composite z-score [6],z-score [7],composite z-score (Lefty1),composite z-score [8],z-score [9],composite z-score [10],z-score [11],z-score [12],z-score [13],z-score [14],composite z-score [15],composite z-score [16],composite z-score (Torsin-1A (Homo sapiens) [17]),composite z-score (Torsin-1A (Homo sapiens) [18]),composite z-score [19]
O=C1OCC=C[C@H]2OC34C=CCN(c5ccc6ccccc6c5)C(=O)[C@H]3N(CCCO)C(=O)[C@@H]4[C@@H]12 (stereo not given in full),-0.349,-0.92,-0.409,-0.669,0.0786,-0.989,-0.506,-0.11,-0.645,-0.18 (inactive),-0.701,-2.14 (inactive),0.179 (inactive),0.337 (inactive),0.27 (inactive),-0.835,-0.0675,-1.69,-1.38,-0.372
COc1ccc(C(=O)Nc2cccc(CN3C(=O)[C@@]4(O[C@@H](CCn5cc(CCO)nn5)[C@H]([Si](C)(C)c5ccc(OC)cc5)[C@H]4C)c4ccccc43)c2)cc1,1.38,1.16,0.582,0.701,1.35,1.51,-0.0548,1.29,0.701,-0.775 (inactive),0.504,-8.01 (active),-0.609 (inactive),8.36 (active),-1.29 (inactive),0.37,0.0184,0.503,0.347,1.72
C=CCOC(=O)[C@@H]1[C@H]2C(=O)O[C@H](c3ccccc3)[C@H](c3ccccc3)N2[C@H](c2ccc(OCCOC(=O)[C@@H]3C[C@@H]4C(=O)N[C@@H](Cc5ccccc5)C(=O)N4[C@@H]3c3cccc(OCCO)c3)cc2)[C@@]12C(=O)Nc1ccc(I)cc12,0.351,0.675,0.184,0.199,1.33,1.55,-0.917,0.951,0.181,0.152 (inactive),0.867,-0.166 (inactive),-0.525 (inactive),-1.08 (inactive),0.0071 (inactive),-0.184,0.35,1.3,0.731,2.16
CCCCC=C[C@@H](NC(=O)c1ccco1)c1ccccc1,0.34,-1.19,-0.0668,1.01,0.487,0.133,-0.881,-0.337,0.653,2.18 (inactive),0.143,-1.08 (inactive),-0.668 (inactive),0.19 (inactive),-0.0695 (inactive),0.889,0.194,0.129,0.225,0.0154
C=CC[C@@]1(C(=O)NCC(O)CO)N=C(c2ccc(OCCCO)cc2)O[C@@H]1c1ccccc1N=[N+]=[N-] (stereo not given in full),2.92,1.12,-0.121,0.415,0.849,-0.0851,-0.921,0.003,1.12,-11.2 (active),0.147,-4.04 (inactive),-0.281 (inactive),0.573 (inactive),-0.815 (inactive),1.02,0.246,1.4,1.48,-0.0776
COCCOC(=O)N1C(=O)[C@@]2(c3cc(C#CC4(O)CCCCCC4)ccc31)[C@H](C(=O)N1CCCCCCC1)[C@H]1C(=O)O[C@H](c3ccccc3)[C@H](c3ccccc3)N1[C@@H]2c1ccccc1OCCO,1.24,1.22,0.808,0.832,1.42,1.11,-1.04,0.955,1.39,-0.969 (inactive),0.647,-5.2 (inactive),0.148 (inactive),0.749 (inactive),-0.551 (inactive),1.96,1.22,0.601,1.26,1.37
C=CCNC(=O)[C@@H]1[C@H]2C(=O)O[C@H](c3ccccc3)[C@H](c3ccccc3)N2[C@H](c2ccccc2OCCO)[C@@]12C(=O)Nc1ccc(C#CC3=CCCCC3)cc12,1.57,1.22,0.683,0.9,1.21,1.02,-1.55,1.12,0.971,-1.48 (inactive),0.248,-6.58 (inactive),-1.43 (inactive),-1.42 (inactive),-1.45 (inactive),0.562,0.592,0.192,0.255,1.91
Cc1ccc(S[C@]2(C(=O)NCc3ccccc3)CC(=O)N(Cc3ccccc3)[C@@H]2c2ccc(CO)cc2)cc1,3.05,0.0804,0.691,-0.909,-0.211,-0.524,0.561,-1.33,-0.425,-0.627 (inactive),-0.202,-0.618 (inactive),0.395 (inactive),-0.735 (inactive),-0.26 (inactive),-0.926,-0.0719,-0.499,0.248,-0.242
O=C(CS)NCCCCCCNC(=O)[C@H]1C[C@H]2C(=O)N3CCC[C@H]3C(=O)N2[C@H]1c1cccc(OCCO)c1,1.7,1.23,0.615,0.0353,1.28,1.19,-0.145,0.731,0.658,-0.135 (inactive),0.35,-0.521 (inactive),-0.357 (inactive),0.549 (inactive),0.581 (inactive),0.359,-0.0917,0.536,1.31,1.52
N#Cc1ccc(NN2C(C(O)c3cccs3)C=CC3C(=O)N(c4ccccc4)C(=O)C32)cc1 (stereo not given),-0.272,0.685,0.421,0.71,0.556,-0.216,0.989,-0.257,0.578,-0.589 (inactive),0.128,-0.0331 (inactive),-1.34 (inactive),-0.329 (inactive),-0.224 (inactive),0.943,0.109,0.733,0.812,-0.318
